EPAC1 antag – blocks human EPAC1 exchange factor; O95398; EPAC1 GEF assay, Rap1b-BODIPY-GDP exchange fluorescence; Potency, µM (highest dose often 115 µM), without a hit: top-dose activity change, negative = inhibition, usual class: inhibitors; 360,000 tested, 0.14% active;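 note: plate controls were vehicle for no effect and positive control for full effect; nearly all actives have a fitted effect of over 50% in size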
Target sequence (O95398 whole entry, looked up): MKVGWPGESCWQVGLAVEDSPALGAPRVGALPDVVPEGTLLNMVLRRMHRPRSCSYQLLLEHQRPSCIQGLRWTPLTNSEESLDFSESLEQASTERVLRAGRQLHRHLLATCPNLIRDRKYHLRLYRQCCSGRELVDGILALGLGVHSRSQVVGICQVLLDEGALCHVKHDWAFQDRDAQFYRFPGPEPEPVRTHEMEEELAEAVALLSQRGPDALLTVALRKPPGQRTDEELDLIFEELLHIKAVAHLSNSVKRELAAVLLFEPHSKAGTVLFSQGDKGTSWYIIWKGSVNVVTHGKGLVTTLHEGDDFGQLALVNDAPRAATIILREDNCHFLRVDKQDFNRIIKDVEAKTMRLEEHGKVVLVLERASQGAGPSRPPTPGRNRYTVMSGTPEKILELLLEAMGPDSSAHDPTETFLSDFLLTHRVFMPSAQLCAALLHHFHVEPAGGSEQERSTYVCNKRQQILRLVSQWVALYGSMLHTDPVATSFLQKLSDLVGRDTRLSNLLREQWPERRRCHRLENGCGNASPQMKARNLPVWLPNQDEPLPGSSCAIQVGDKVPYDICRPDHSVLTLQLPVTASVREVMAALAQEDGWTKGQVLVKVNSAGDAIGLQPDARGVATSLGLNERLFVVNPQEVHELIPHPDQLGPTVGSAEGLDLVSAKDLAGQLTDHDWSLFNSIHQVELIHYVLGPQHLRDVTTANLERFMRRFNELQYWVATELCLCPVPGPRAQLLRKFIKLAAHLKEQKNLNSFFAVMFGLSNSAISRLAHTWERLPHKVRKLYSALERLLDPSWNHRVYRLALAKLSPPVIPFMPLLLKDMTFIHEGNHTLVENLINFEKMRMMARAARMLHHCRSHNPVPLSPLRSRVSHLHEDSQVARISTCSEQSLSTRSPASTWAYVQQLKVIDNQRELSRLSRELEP
EPAC2 agonist – EPAC2 (human) agonism; Potency, µM (highest dose often 154 µM), inactives show at the highest dose activation, most hits filed as activators; 360,000 tested, 0.079% active; Q8WZA2; EPAC2 activation, biochemical qHTS; response scale: 100% = 6.5 mM cAMP response; AID 720711; note: nearly all actives have a fitted effect of over 50% in size
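Compounds were added across a concentration range to EPAC2 (100 nM), RAP1B-BODIPY-GDP (250 nM) and GDP (50 uM). After 5 min at room temperature, fluorescence was recorded at 5-min intervals for 30 min.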
EPAC2 antag – EPAC2 (human) antagonism | 360,000 tested, 0.18% active | AID 720708 | Q8WZA2 | EPAC2 GEF exchange of Rap1B-BODIPY-GDP, fluorescence | Potency, µM (doses to about 114 µM), without a hit: top-dose activity, negative = inhibition, actives largely listed as inhibitors; note: % is set by controls: 0 for no effect and ±100 for the full control effect; nearly all actives have a fitted effect of over 45% in size
GLP1R cytotox – cytotoxicity counter-screen for GLP-1 receptor inverse agonists | HEK293 cAMP-luciferase reporter cells, luminescence, 24 h | Potency, µM (highest dose often 38.3 µM), inactives show at the top dose activity change, negative = inhibition, usual class: inhibitors | 410,000 tested, 0.13% active | AID 624418;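 note: loss of luciferase light is scored as toxicity; % is set by controls: 0 for no effect and ±100 for the full control effect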
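Here, cytotoxicity is scored as loss of luminescence. The MLSMR collection was tested on cells seeded in medium containing 10% Nu serum, with a 24 hr compound exposure preceded by 12 hours of culture.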
USP1-UAF1 inh – blocks the human USP1/UAF1 deubiquitinase complex. O94782. recombinant USP1/UAF1, Ub-Rhodamine cleavage fluorescence. Potency, µM (series often up to 57.1 µM), without a hit: at the highest dose activity change, negative = inhibition, usual class: inhibitors. 390,000 tested, 0.23% active. AID 743255; note: % is set by controls: 0 for no effect and ±100 for the full control effect; nearly all actives have a fitted effect of over 60% in size
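USP1/UAF1 complex at 1 nM was preincubated with compound for 15 min at room temperature, then Ub-Rho substrate (150nM final) was added. Fluorescence (480/540 nm) was read kinetically, 6 reads every 60 seconds.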
EPAC1 agonist – EPAC1 (human) agonism; EPAC1 agonist qHTS, biochemical assay; response scale: 100% = response to 6.5 mM cAMP; Potency, µM (doses to about 154 µM), for inactives: at the highest dose activation, most hits filed as activators; 360,000 tested, 0.073% active; AID 720707; note: nearly all actives have a fitted effect of over 60% in size
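Read-out is the fluorescence drop as BODIPY-GDP leaves Rap1B (480 nm excitation, 540 nm emission), recorded every 5 minutes over 30 minutes. Reactions held 100 nM EPAC1, 250 nM Rap1B–BODIPY-GDP and 50 uM GDP, with 6.5 mM cAMP setting full activation.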
* = called active by the depositor; [ ] = another dose, or the depositor's remark. Shown are actives, neighbours in structure and some others; about 0.55% of the full set was active somewhere. Calls come from the whole dose curve; as a rule, active = well fitted curve in the direction sought with a large enough effect; inconclusive = small, poorly fitted or top-dose-only effect, or another doubt; inactive = no such curve, though single readings can be large; an effect the other way counts as inactive or inconclusive. Potency is the fitted concentration of half-maximal effect.

How did CN1CCc2c(sc3c2C(=O)NC(c2ccccc2)N3)C1 (centres undefined) do in these assays?
EPAC1 antag: 0.6%; EPAC2 agonist: -1.9%; EPAC2 antag: 9.0%; GLP1R cytotox: 46.1%; USP1-UAF1 inh: inconclusive; EPAC1 agonist: -1.6%

What do the screens show for `O=C1N/C(=C\c2ccc(O)cc2)C(=O)c2ccccc21`?
EPAC1 antag: -5.8%; EPAC2 agonist: 5.3%; EPAC2 antag: -7.8%; GLP1R cytotox: -9.8%; USP1-UAF1 inh: 28.2µM*; EPAC1 agonist: 11.8%

What do the screens show for `COc1cc(N(C)C)ccc1C=c1c2ccccc2n2c1cc(-c1ccccc1)[n+]2C`?
EPAC1 antag: -22.3%; EPAC2 agonist: -2.7%; EPAC2 antag: -26.1%; GLP1R cytotox: 12.6µM*; USP1-UAF1 inh: inconclusive; EPAC1 agonist: -6.6%

How did CCCN(CC1CC1)C(=S)NC(=O)c1ccccc1C do in these assays?
EPAC1 antag: 8.5%; EPAC2 agonist: 6.6%; EPAC2 antag: -7.1%; GLP1R cytotox: -24.8%; USP1-UAF1 inh: -14.3%; EPAC1 agonist: -7.5%

How did COCCn1c(-c2ccc(OC)cc2)nc2ccccc21 do in these assays?
EPAC1 antag: 6.0%; EPAC2 agonist: -0.8%; EPAC2 antag: 7.4%; GLP1R cytotox: -10.9%; USP1-UAF1 inh: -9.7%; EPAC1 agonist: -3.0%

Results for O=C(Nc1ccccc1)c1ccccc1NS(=O)(=O)c1ccc(Cl)s1 ?
EPAC1 antag: 3.4%; EPAC2 agonist: -6.5%; EPAC2 antag: inconclusive; GLP1R cytotox: inconclusive; USP1-UAF1 inh: -21.2%; EPAC1 agonist: -6.7%

How did Cc1ccc([C@@H]2CC=C(C(=O)O)[C@H](c3ccc(C(C)(C)C)cc3)N2S(=O)(=O)c2ccc(C)cc2)cc1 do in these assays?
EPAC1 antag: 28.2µM*; EPAC2 agonist: -14.2%; EPAC2 antag: inconclusive; GLP1R cytotox: -16.9%; USP1-UAF1 inh: inconclusive; EPAC1 agonist: -24.3%

What do the screens show for `O=c1c2ccccc2sn1-c1ccccc1F`?
EPAC1 antag: -15.0%; EPAC2 agonist: 8.9%; EPAC2 antag: -3.5%; GLP1R cytotox: 10µM*; USP1-UAF1 inh: 5.7%; EPAC1 agonist: 2.5%

Results for O=C(Cn1ncc(Cl)c(Cl)c1=O)N1CCc2ccccc21 ?
EPAC1 antag: -6.0%; EPAC2 agonist: -3.8%; EPAC2 antag: 22.5%; GLP1R cytotox: 5.62µM*; USP1-UAF1 inh: -5.8%; EPAC1 agonist: -5.5%

What do the screens show for `Cc1cc(C)n(-c2nc(NCC3CCCO3)c3c4c(sc3n2)COC(C)(C)C4)n1` (centres undefined)?
EPAC1 antag: -0.2%; EPAC2 agonist: -22.4%; EPAC2 antag: -3.1%; GLP1R cytotox: 3.16µM*; USP1-UAF1 inh: -5.9%; EPAC1 agonist: 12.2%

Results for Cc1ccc(-n2c(O)c(/C=N/NC(=O)C3COc4ccccc4O3)c3ccccc3c2=O)cc1 (centres undefined) ?
EPAC1 antag: 17.7%; EPAC2 agonist: -16.5%; EPAC2 antag: -1.7%; GLP1R cytotox: 64.5%; USP1-UAF1 inh: -20.2%; EPAC1 agonist: -2.5%

Results for Cc1nnc(N2CCCC(C(=O)Nc3cccc(C(F)(F)F)c3)C2)c2nn(-c3ccccc3)c(C)c12 (centres undefined) ?
GLP1R cytotox: inconclusive; USP1-UAF1 inh: -8.4%

How did Cc1c(Cl)cccc1NC(=O)NCCOCCn1c(=O)oc2ccccc21 do in these assays?
GLP1R cytotox: -7.6%; USP1-UAF1 inh: -2.4%

What do the screens show for `Cc1ccc(-c2onc(C)c2C)cc1S(=O)(=O)Nc1cccc(Cl)c1C`?
GLP1R cytotox: inconclusive; USP1-UAF1 inh: -15.9%

What do the screens show for `NC(Cc1ccc(C(F)(F)F)cc1)c1csc(NC(=O)Nc2ccccc2Oc2ccccc2)n1` (centres undefined)?
EPAC1 antag: -20.1%; EPAC2 agonist: -10.6%; EPAC2 antag: 9.9%; GLP1R cytotox: 11.2µM*; EPAC1 agonist: -18.0%

How did Cc1ccc(S(=O)(=O)N2[C@@H](c3ccc(Cl)c(Cl)c3)C(C(=O)O)=C[C@H]2CC2CCCC2)cc1 do in these assays?
EPAC1 antag: 50.1µM*; EPAC2 agonist: -2.7%; EPAC2 antag: inconclusive; GLP1R cytotox: -11.5%; USP1-UAF1 inh: inconclusive; EPAC1 agonist: -14.5%

How did COc1cc(NCCCCC(C)N)c2nccc(C)c2c1 (centres undefined) do in these assays?
EPAC1 antag: 1.1%; EPAC2 agonist: 3.1%; EPAC2 antag: -0.4%; GLP1R cytotox: 1.2%; USP1-UAF1 inh: inconclusive; EPAC1 agonist: 7.2%

What do the screens show for `COc1ccccc1NS(=O)(=O)c1ccc(N/N=C/c2ccccc2OCC(=O)O)c([N+](=O)[O-])c1`?
EPAC1 antag: inconclusive; EPAC2 agonist: 10.7%; EPAC2 antag: -11.4%; GLP1R cytotox: -23.0%; USP1-UAF1 inh: -10.6%; EPAC1 agonist: 2.7%

What do the screens show for `Cc1cccc(CNC(=O)Cn2nc(C)c3nn(-c4ccc(Cl)cc4)c(C)c3c2=O)c1`?
GLP1R cytotox: 5.5%; USP1-UAF1 inh: inconclusive

How did Cc1ccc(Cl)cc1N1CCN(CCCNC(=O)Cn2ncc3c([nH]c4ccccc43)c2=O)CC1 do in these assays?
GLP1R cytotox: 6.4%; USP1-UAF1 inh: -15.7%[11.4 µM]

What do the screens show for `Cc1cc(C)nc(NS(=O)(=O)c2ccc(NC(=O)CN3C(=O)S/C(=C\c4ccccc4)C3=O)cc2)n1`?
EPAC1 antag: 79.4µM*; EPAC2 agonist: 5.8%; EPAC2 antag: -11.1%; GLP1R cytotox: -8.6%; USP1-UAF1 inh: inconclusive; EPAC1 agonist: 5.5%

What do the screens show for `O=S(c1cc(Cl)cc(Cl)c1O)c1cc(Cl)cc(Cl)c1O`?
EPAC1 antag: 39.8µM*; EPAC2 agonist: -6.9%; EPAC2 antag: 37.7µM*; GLP1R cytotox: -0.2%; EPAC1 agonist: -5.4%

Results for CC(=O)Nc1ccc(C2=NNC(=Nc3ccc(S(=O)(=O)N4CCOCC4)cc3)SC2)cc1 ?
EPAC1 antag: -2.8%; EPAC2 agonist: 6.8%; EPAC2 antag: 2.5%; GLP1R cytotox: -5.8%; USP1-UAF1 inh: 15.8µM*; EPAC1 agonist: 12.0%

Results for Nc1cc2nsnc2cc1Br ?
EPAC1 antag: inconclusive; EPAC2 agonist: 27.8%; EPAC2 antag: inconclusive; GLP1R cytotox: 71.3%; USP1-UAF1 inh: 4.47µM*; EPAC1 agonist: 4.3%

Results for CCc1nnc(NS(=O)(=O)c2ccc(NCc3cc(Cl)cc(Cl)c3O)cc2)s1 ?
EPAC1 antag: -22.0%; EPAC2 agonist: 1.7%; EPAC2 antag: 17.8µM*; GLP1R cytotox: -17.3%; USP1-UAF1 inh: -11.8%; EPAC1 agonist: -26.1%

How did O=S(=O)(c1ccc(N=C2NN=C(c3cc(F)ccc3F)CS2)cc1)N1CCOCC1 do in these assays?
EPAC1 antag: -5.7%; EPAC2 agonist: 3.8%; EPAC2 antag: 1.6%; GLP1R cytotox: -27.7%; USP1-UAF1 inh: inconclusive; EPAC1 agonist: 2.8%

Screens as filed in PubChem BioAssay.
